VACV mCherry inh: vaccinia inhibition (mCherry reporter). hit rate 0.63% among 310,000. Vaccinia virus mCherry reporter infection, fluorescence. Potency, µM (titrated, usually from 36.5 µM), for inactives: at the highest dose activity change, negative = inhibition, most hits filed as inhibitors; calls by dose curve; tested in A549 cells; also: nearly all actives have a fitted effect of over 35% in size
Vaccinia Venus: vaccinia inhibition (Venus reporter). hit rate 0.46% among 330,000. Potency, µM (titrated, usually from 36.5 µM), for the others: top-dose activity change, negative = inhibition, hits mostly inhibitors. Vaccinia virus Venus reporter expression, fluorescence; calls by dose curve; tested in A549 cells; also: nearly all actives have a fitted effect of over 30% in size
LmPK inh: blocks Leishmania mexicana pyruvate kinase activity; purified LmPK, Kinase-Glo ATP luminescence, 1 h; AID 1721; hit rate 0.37% among 290,000; Q27686; Potency, µM (doses to about 57.5 µM), without a hit: at the highest dose activity change, negative = inhibition, hits mostly inhibitors
Target sequence (Q27686 whole entry, looked up): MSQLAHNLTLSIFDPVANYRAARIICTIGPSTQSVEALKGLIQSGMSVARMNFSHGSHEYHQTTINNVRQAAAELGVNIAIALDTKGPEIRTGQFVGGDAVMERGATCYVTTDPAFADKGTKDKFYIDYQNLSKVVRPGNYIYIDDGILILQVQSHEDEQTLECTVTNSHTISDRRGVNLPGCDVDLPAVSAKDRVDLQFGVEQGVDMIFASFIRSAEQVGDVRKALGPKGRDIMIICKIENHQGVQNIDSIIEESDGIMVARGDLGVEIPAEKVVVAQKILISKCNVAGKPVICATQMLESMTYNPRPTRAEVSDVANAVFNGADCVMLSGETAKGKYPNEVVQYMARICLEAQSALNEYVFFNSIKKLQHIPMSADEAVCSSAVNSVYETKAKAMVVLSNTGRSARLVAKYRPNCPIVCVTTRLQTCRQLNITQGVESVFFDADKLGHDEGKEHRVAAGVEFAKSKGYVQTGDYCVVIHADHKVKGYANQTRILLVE
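Purified LmPK (0.1 nM) with 0.5 mM PEP and 0.1 mM ADP in imidazole buffer pH 7.2 with MgCl2/KCl, 1 h at room temperature. ATP formed was read by luciferase luminescence and normalized to no-enzyme and uninhibited controls.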
RE007 growth inh: less growth of the S. pombe RE007 Vpr strain. AID 651644. hit rate 0.21% among 360,000. Potency, µM (highest dose often 92.2 µM), for inactives: top-dose activity change, negative = less growth, usual class: inhibitors. S. pombe RE007 Vpr strain, BacTiter-Glo ATP luminescence, 24 h; active = well fitted falling curve with a large enough effect; inconclusive = small, poorly fitted or top-dose-only effect; inactive = no such curve, though single readings can be large or run the other way; also: nearly all actives have a fitted effect of over 50% in size
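Fission yeast strain RE007, carrying one chromosomally integrated HIV-1 vpr copy, was seeded at OD 0.01 in PMG+AL medium with 23 nL pinned compound. After 24 h at 30 °C and 99% humidity, viability was read by BacTiter-Glo luminescence.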
TbPYK inhibitor: blocks Trypanosoma brucei pyruvate kinase. TbPYK enzyme, Kinase-Glo Plus ATP luminescence, 45 min. Potency, µM (top dose mostly 76.8 µM), for the others: top-dose activity, negative = inhibition, most hits filed as inhibitors. hit rate 0.12% among 410,000. AID 624173; also: nearly all actives have a fitted effect of over 50% in size
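ADP (130 uM final) triggers the TbPYK reaction after compound addition; incubation is 45 min at room temperature. Kinase-Glo Plus is then added and luminescence imaged. Normalized data are fitted to concentration-effect curves.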
AMA1 RON2 block: AMA1-RON2 (P. falciparum) interaction inhibition; AlphaScreen AMA1-biotinylated RON2 peptide binding; Potency, µM (series often up to 58.2 µM), without a hit: top-dose activity change, negative = inhibition, usual class: inhibitors; AID 720542; hit rate 0.2% among 360,000;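 also: 0% = vehicle wells and -100% = peptide control; nearly all actives have a fitted effect of over 45% in size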
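AMA1 (3D7) with his tag at 25 nM final met compounds first, then biotinylated RON2 peptide at 25 nM; detection used donor plus acceptor beads, 10 µg/mL apiece, read by AlphaScreen after 30 min at room temperature.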
The depositor's hits bear a star; i = inactive; ? = inconclusive; nt = no result given; [ ] = another dose, or the depositor's remark. Most compounds without a hit are left out; they make up all but 1.3% or so of the library. Unless noted, calls follow the shape of the dose curve; as a rule, active = well fitted curve in the direction sought with a large enough effect; inconclusive = small, poorly fitted or top-dose-only effect, or another doubt; inactive = no such curve, though single readings can be large; an effect the other way counts as inactive or inconclusive. Unless noted, % is scaled to controls: 0 for no effect and ±100 for the full control effect; potency is read from the fitted curve at half-maximal effect.

SMILES	VACV mCherry inh	Vaccinia Venus	LmPK inh	RE007 growth inh	TbPYK inhibitor	AMA1 RON2 block
CCn1c(-c2csc3ccccc23)n[nH]c1=S	-9%	-21%	10µM*	8%	?	42%
CCCCCc1cc(O)c2c(c1)OC(C)(C)c1ccc(C)cc1-2	nt	nt	nt	nt	9%	nt
Nc1ccc(S(=O)(=O)c2cccc(N)c2)cc1	-2%	-1%	-1%	5%	2%	-4%
CCc1ccc(-n2c(Cc3ccccc3)n[nH]c2=S)cc1	-6%	-14%	-5%	-4%	4µM*	137%
COCc1c(C(=O)NC2CCCCCC2)cnn1-c1nccc(-c2cc(C)sc2C)n1	-12%	-6%	nt	nt	nt	nt
CN(C)C(=O)CN1CCN(C(=O)CCl)CC1	nt	nt	-1%	14%	8%	4%
Cc1c(-c2ccccc2)n(O)[n+]([O-])c1-c1ccccc1	i	-11%	nt	-6%	1%	-1%
CCCCc1nc2c(c3c1C[C@H](C)OC3)CN(C(=O)Nc1ccc(OC)cc1)CC2	nt	nt	-9%[11.5 µM]	nt	nt	nt
CCn1c(C)nc2cc(-c3nc4n(n3)Cc3ccccc3-4)ccc21	nt	?	16µM*	5.6µM*	?	-3%
O=[N+]([O-])c1cc(Br)c(Nc2ccccc2)c([N+](=O)[O-])c1	nt	nt	-5%	-9%	1%	25µM*
O=C(NCC1(N2CCOCC2)CCCC1)c1cnn(-c2nccc(-c3ccco3)n2)c1C1CC1	-7%	0%	nt	nt	nt	nt
Cc1cc(N/N=C/c2ccccc2O)nc(-c2ccccc2O)n1	-19%	-9%	1%	-10%	-4%	91%
Oc1ccc(CCc2n[nH]c(=S)n2-c2ccc(F)cc2)cc1	nt	nt	7.9µM*	11%	?	65%
O=C(CSc1cccc2cccnc12)N1CCCC1	11µM*	11µM*	-5%	45µM*	?	18%
O=S1(=O)CCO[C@H]2CCCC[C@@H]2N1Cc1ccccc1Br	-20%	-16%	nt	nt	nt	nt
COc1cc(OC)c2cc(C(=O)N/N=C/c3ccccc3O)[nH]c2c1	1.1µM*	?	0%	nt	-12%	42%
Cc1cc(C=O)cc(C)c1[N+](=O)[O-]	-14%	-5%	nt	nt	nt	nt
Cc1ccc(-c2nc3n(n2)Cc2ccccc2-3)cc1	-3%	-19%	7.9µM*	?	-21%	-3%
CCOC(=O)c1sc2cccc(F)c2c1S(=O)(=O)N1CCN(c2cccc(Cl)c2)CC1	-11%	-1%	nt	nt	-12%	nt
O=C(Nc1ccc(Cl)cc1)N1CCN(c2ccc3nnc(-c4ccccc4)n3n2)CC1	10µM*	?	nt	nt	8%	nt
COc1ccc(OC)c(NC(=O)c2oc3ccccc3c2NC(=O)C2CC2)c1	nt	nt	3%	18%	4%	14%
NC(CCc1ccccc1)c1csc(NC(=O)Nc2ccccc2Oc2ccccc2)n1 (centres undefined)	?	11µM*	nt	1%	-4%	65%
CN(Cc1ccccc1)C(=O)c1cc2ccccc2o1	-8%	-1%	-5%	-3%	3%	3%
COc1ccc(-c2n[nH]c(=S)n2CC(C)C)cc1	nt	nt	28µM*	-4%	?	12%
C/C(CCC12CC3CC(CC(C3)C1)C2)=N\NC(N)=S	11µM*	?	7%	8%	3%	63%
Nc1ccc2nc(-c3ccccn3)[nH]c2c1	nt	-18%	20µM*	-18%	-14%	?

Assay outcomes as filed in PubChem.
